Out of some 270,000 compounds screened, about 5,800 (2.1%) were called active. Inconclusive results (about 16%) are left out. For the sample, actives were picked, then their nearest neighbours and some compounds at random. A number with no mark means an inactive call. The call rests on the fitted dose curve; in most records, active means well fitted inhibition curve with a large enough effect; inconclusive means small, poorly fitted or top-dose-only effect; inactive means flat fitted curve, though single readings scatter.
On the % scale 0 is the no-effect control and ±100 the full control effect; potency means the concentration at half of the fitted maximal effect.

The target in this test is Microtubule-associated protein tau (Homo sapiens) (UniProt P10636). Put plainly: qHTS for Inhibitors of Tau Fibril Formation, Thioflavin T Binding. Further: nearly all actives have a fitted effect of over 55% in size. Particulars: recombinant tau K18 P301L, heparin-induced fibrillization, ThT fluorescence; series mostly up to 57.4 µM; activity, negative = inhibition: at the top concentration. Summed up: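 Fibril formation assay: tau K18 P301L at 15 uM with trace Alexa 594 label, heparin inducer 20 uM, pH 7 sodium acetate buffer, 37 C for 6 hr; endpoint ThT signal.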
Chain of Microtubule-associated protein tau (Homo sapiens) (P10636 561-689 P618L limits assumed): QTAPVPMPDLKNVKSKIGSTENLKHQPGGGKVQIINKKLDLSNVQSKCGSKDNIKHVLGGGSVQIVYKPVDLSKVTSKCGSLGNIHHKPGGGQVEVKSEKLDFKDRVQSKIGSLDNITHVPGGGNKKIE
Turning to `CCOC(=O)c1sc(=S)n2c1[nH]c(=O)c1ccc(C(=O)OC)cc12`, the Potency was 7.08 µM (active). Turning to `CCOC(=O)c1ccc(NC(=O)Cn2cc(S(=O)(=O)Cc3ccccc3F)c3ccccc32)cc1`, the “activity, negative = inhibition” value was 1.94%. Same read-out and setting: then `Cc1ccc(C(=O)N2c3ncnn3C3(CCCCC3)[C@@H]3CCCC[C@@H]32)cc1`, with -7.73%. Same read-out and setting: as for `CC(=O)N1CCCc2cc(S(=O)(=O)N3CCC(C(=O)NCc4ccc(C)cc4)CC3)ccc21`, the figure is -0.974%; as for `COc1cccc(-n2c(=O)c3c(C)c(C(=O)N(C)C)sc3n(Cc3cccc(C)c3)c2=O)c1`, -11%. Take `COc1ccc(OC)c(NC(=O)CSC2=Nc3ccccc3C3=NC(CC(=O)NCc4ccc(F)cc4)C(=O)N23)c1` (configuration not stated): the “activity, negative = inhibition” value was -12.4%.

Turning to `Cc1oc2cc([N+](=O)[O-])c(O)c([N+](=O)[O-])c2c1C(=O)c1ccc(Br)cc1`, the Potency is 10 µM (active).

`COc1ccc(-c2nc3ccccc3o2)cc1NC(=O)c1cc([N+](=O)[O-])ccc1N1CCOCC1`: the “activity, negative = inhibition” value is -9.81%. On the same count and under the same terms, then `Cc1ccc(NC(=O)C(=O)NCC(c2cccnc2)N2CCOCC2)cc1` (configuration not stated), with -11.6%; and `CC(C)(C)OC(=O)N1CCC(c2c(C(=O)N3CCc4ccccc4C3)cnn2-c2ccc(F)cc2)CC1`, with -16%. Still for that read-out and setting: as for `COc1ccc(NC(=O)CSc2nccn2C2CCCC2)cc1OC`, the figure is -1.2%; as for `COc1ccc2c(c1)C(C)=CC(C)(C)N2C(=O)CNCc1ccc2c(c1)OCO2`, -5.39%. Consider `CCc1ccc(-c2cc(C(=O)NCc3ccco3)c3ccccc3n2)s1`, for which the Potency was 25.1 µM (active). In the case of `CCN(CC)C(=O)CSC(Nc1cccc(F)c1)=C(C#N)C#N`, the Potency is 28.2 µM (active).

As to `COC(=O)C1=C(C)NC2=C(C(=O)c3ccccc32)C1c1ccc(-c2ccc(C(=O)O)cc2)o1` (configuration not stated), the Potency is 8.91 µM (active).

Consider `CN(C)c1ccc(/C=C/C(=O)c2ccc(O)cc2)cc1[N+](=O)[O-]`, for which the Potency was 4.47 µM (active).

With `CC1CCCCN1CCCNC(=O)Cn1ncc2c([nH]c3ccccc32)c1=O` (configuration not stated), the “activity, negative = inhibition” value was -18.3%. With `O=c1cc(N2CCN(Cc3ccccc3)CC2)c(-c2ccccc2)n[nH]1`, the “activity, negative = inhibition” value was -8.74%. Still for that read-out and setting: as for `O=C(NCc1ccc(Cl)cc1)c1ccc2c(c1)nnn2C1CCCC1`, the figure is 1.79%. Same read-out and setting: as for `CC(C)c1ccc(C2C(C#N)=C(N)Oc3c2oc(CO)cc3=O)cc1` (configuration not stated), the figure is -9.29%; as for `O=C(NCC(c1cccnc1)N1CCc2ccccc21)c1cccc(C(F)(F)F)c1` (configuration not stated), -1.15%. In the case of `CC(C)OC(=O)CN1C(=O)C(=O)c2ccccc21`, the “activity, negative = inhibition” value is -13.1%. On the same count and under the same terms, then `Cc1cccn2c(=O)c(C(=O)NC(C)c3ccccc3)cnc12` (configuration not stated), with 5.77%; and `CCc1ccc(Sc2cc(C(=O)NCCCOC(C)C)c3ccccc3n2)cc1`, with -15.9%. In the case of `CC(=O)c1ccc(NC(=O)CSc2nc(-c3ccccc3F)nc3c2c(=O)n(C)c(=O)n3C)cc1`, the “activity, negative = inhibition” value was -4.07%.

For `CCOC(=O)CSC1=Nc2ccccc2C2=NC(CCC(=O)NCc3ccc(F)cc3)C(=O)N12` (configuration not stated), the “activity, negative = inhibition” value is 3.95%. In the case of `CCCN(C(=O)Cn1ncc2c([nH]c3ccc(C)cc32)c1=O)c1ccccc1C`, the “activity, negative = inhibition” value is -8.01%. Same read-out and setting: then `CC(C)OCCCn1c(SCC(=O)c2ccccc2)nc2c(sc3ccccc32)c1=O`, with -3.27%; and `COc1cccc(-n2cc(C(=O)NCc3cccc(Cl)c3)c3ccccc3c2=O)c1`, with -10.9%. The same measure, in the same setting: as for `Cc1ccc(Nc2ccc(C(N)=O)cc2[N+](=O)[O-])cc1`, the figure is -3.36%; as for `CCc1ccc(NS(=O)(=O)c2ccc3[nH]cc(C(=O)NCCc4cccc(C)c4)c(=O)c3c2)cc1`, -0.768%. Still for that read-out and setting: as for `COc1ccc(NC(=O)CN2CCCN(Cc3ccccc3)S2(=O)=O)cc1`, the figure is 6.18%; as for `COc1ccc(Cc2nc3ccc(C(=O)NCc4ccccc4Cl)cc3o2)cc1`, -9.09%. Take `COc1ccc(/C=C2/SC(=O)N(CCCCCC(=O)Nc3ccccc3C(=O)O)C2=S)cc1`: the Potency was 11.2 µM (active). `CCOCCc1nn2c(=O)cc(COC(=O)CNC(=O)c3ccc(C(C)(C)C)cc3)nc2s1`: the “activity, negative = inhibition” value was -14%. As for `COc1ccc(-c2csc(N3CCN(Cc4ccc5c(c4)OCO5)CC3)n2)cc1`, the “activity, negative = inhibition” value is -12.7%. The same measure, in the same setting: as for `COc1ccccc1N1CCN(C(=O)C2CCN(S(=O)(=O)c3c(C)noc3/C=C/c3ccc(C)cc3)CC2)CC1`, the figure is -5.26%; as for `CN(C(=O)CSc1nc2ccc(NC(=O)COc3ccccc3)cc2s1)c1ccccc1`, -3.95%. On to `CCn1c2c(c(=O)n3ncc(C(=O)N4CCN(c5ccccc5)CC4)c13)CN(Cc1ccc(OC)cc1)CC2`, for which the “activity, negative = inhibition” value is -8.87%. On the same count and under the same terms, then `COc1ccc(CNC(=O)C(C)n2nc(C)c3c(C)n(-c4ccccc4)nc3c2=O)c(OC)c1` (configuration not stated), with 13.1%. Same read-out and setting: then `COc1cc(Cl)c(C)cc1Nc1nnc(-n2nc(C)cc2C)c2ccccc12`, with -5.87%. On the same count and under the same terms, then `CCOC(=O)c1[nH]c(C)c(CCC(=O)NCc2ccccc2C)c1C`, with 4.91%; and `O=c1c(=O)n(Cc2c(F)cccc2Cl)ccn1Cc1ccccc1`, with -16.6%. Regarding `CN1/C(=c2/s/c(=C3/C(=O)N(c4ccccc4)NC3=Nc3ccccc3)n(C)c2=O)C(C)(C)c2ccccc21`, the Potency was 7.94 µM (active). `O=c1c(O)c(Br)ccc2c(Br)c(O)c(O)c(O)c12`: the Potency is 3.55 µM (active).

On to `CCN1/C(=C/C(=S)Nc2ccccc2)Sc2ccccc21`, for which the Potency is 3.55 µM (active). In the case of `CCCCN(CC)CCCNC(=O)c1nn(C)c2c1CSc1ccccc1-2`, the “activity, negative = inhibition” value is -0.916%. As for `Cc1ccc2c(=O)c(C(=O)c3ccc(Cl)cc3)cn(CC(=O)NC3CCCCC3)c2n1`, the Potency entry is “inactive”. As for `COc1ccc(-c2csc(NC(=O)COC(=O)c3ccc(Br)o3)n2)cc1`, the “activity, negative = inhibition” value was -9.91%. On the same count and under the same terms, then `COc1ccccc1CC(=O)Nc1ccc([N+](=O)[O-])cc1OC`, with -15.6%. Consider `COc1ccc(-c2noc(-c3ccc(N4CCN(c5ccccc5)CC4)c([N+](=O)[O-])c3)n2)cc1OC`, for which the “activity, negative = inhibition” value was -14.1%. `COc1ccc(C/C(C)=N/NC(=O)c2cc(C)oc2C)cc1`: the “activity, negative = inhibition” value is -14.5%.

Source of the values: PubChem BioAssay AID1460 (National Center for Advancing Translational Sciences (NCATS), 2008).
